# Results: PubChem BioAssay AID2401 (Southern Research Specialized Biocontainment Screening …, 2010)
# Hit rate of the full screen: of about 2,200 compounds, about 530 (24%) were called active.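 Rule for the calls: active = inhibition above a set limit at one or more concentrations of the dose series; inactive = inhibition under that limit at every dose.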 Not all results are given here. Results with a measured potency or affinity are listed apart.
# Experiment: nmpC-GFP reporter counter-screen in S. Typhimurium, dose response, counter-screen for PhoP regulon inhibitor project, Salmonella Typhimurium, GFP fluorescence (AID 2401);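 note: S. typhimurium with Mg-insensitive nmpC-GFP reporter grown at 10 µM Mg2+; drop in reporter fluorescence reflects general culture growth inhibition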
# Details: 4 h; series mostly up to 150 µM
row,Compound,outcome
1,c1ccc(Nc2nc3ccccc3[nH]2)nc1,inactive
2,CC(=O)Nc1cccc(-c2csc(Nc3ccccn3)n2)c1,inactive
3,Clc1ccc(Cn2ncc3c(NCc4ccco4)ncnc32)c(Cl)c1,inactive
4,Cc1nc2cc(NC(=O)N3CCN(c4ccccn4)CC3)ccc2o1,inactive
5,CC(C)N(Cc1nc(-c2ccccc2)no1)C(=O)CN(C)S(=O)(=O)c1ccccc1,inactive
6,COc1ccccc1NCCC(=O)OCC(=O)NC1CCCCCC1,inactive
7,Cc1ccc(NC(=O)CO/N=C(\N)c2nonc2N)cc1,inactive
8,O=c1cc(CSc2nc(NCc3ccccc3)c3ccccc3n2)nc2ccc(Cl)cn12,inactive
9,N/C(=N\OC(=O)N1c2ccccc2Sc2ccccc21)c1ccccc1,inactive
10,Cc1cc(C)cc(OC(=O)CS(=O)c2ccc(C(F)(F)F)cc2[N+](=O)[O-])c1 (centres undefined),inactive
11,CCCOc1ccc(/C=N/O)cc1,inactive
12,C=C(C)C1Cc2cc3ccc(=O)oc3cc2O1 (centres undefined),inactive
13,CCOc1cc(C2Nc3cccc4cccc(c34)N2)ccc1O,inactive
14,CC(=O)N/N=C/c1ccc(OCCOc2ccc(Br)cc2)cc1,inactive
15,COC(=O)CCC(=O)Nc1ccc(OC)cc1,inactive
16,COc1cccc(-n2c(SCc3cc(=O)oc4cc(O)c(O)cc34)nc3ccccc3c2=O)c1,inactive
17,O=C(Cn1cnc2scc(-c3ccccc3)c2c1=O)N1CCOCC1,inactive
18,COc1ccccc1Nc1nc(-c2c(C)[nH]c3ccccc23)cs1,inactive
19,N#Cc1c(N)n[nH]c1-c1cc2c([nH]1)CCCC2,inactive
20,Cc1ccc(CNC(=O)Nc2cccs2)cc1,inactive
21,CCc1cccc2c(C#N)cn(CC(=O)NCCOC)c12,inactive
22,Cc1nc(N2CCN(Cc3ccccc3)CC2)nc2c1C(=O)CC(C)C2 (centres undefined),inactive
23,O=C(OCCN1C(=O)c2ccccc2C1=O)c1ccc(S(=O)(=O)N2CCCCCC2)cc1,inactive

row,Compound,outcome
1,Cc1cc(C)n(-c2ccc(C(=O)OCC(=O)Nc3ccc([N+](=O)[O-])cc3)cc2)n1,inactive
2,COc1ccc(/C=C2\CN(Cc3ccccc3)C/C(=C\c3ccc(OC)cc3)C2=O)cc1,inactive
3,COc1cccc(C=NCC(C)N=Cc2cccc(OC)c2O)c1O (centres undefined),inactive
4,N/C(=N\OC(=O)Nc1ccc(Cl)cc1)c1ncc(C(F)(F)F)cc1Cl,inactive
5,Cn1c(CO)cnc1SCc1ccc([N+](=O)[O-])cc1,inactive
6,Cc1nn(-c2ccccc2)c2sc(-c3n[nH]c(=S)o3)cc12,inactive
7,COc1ccc(C(=O)NC(=S)NCc2ccc(-c3nc4ccccc4o3)cc2)cc1OC,inactive
8,O=C1NC(c2ccc3c(c2)OCO3)Oc2ccccc21 (centres undefined),inactive
9,O=C(O)CCC(=O)NCC1OCCc2ccccc21 (centres undefined),inactive
10,C=CCNc1nnc(Cl)c2ccccc12,inactive
11,CCCCCCCCOC(=O)C1=C(C)Nc2nnnn2C1c1cccs1 (centres undefined),inactive
12,CCOC(=O)c1c(/N=C/c2ccc(O)cc2O)sc2c1CCC2,inactive
13,O=C(c1ccc(Cl)cc1Cl)C1(n2cncn2)Oc2ccccc2C1O (centres undefined),inactive
14,O=C(CCN1CCN(c2ccc(F)cc2)CC1)Nc1ccccc1F,inactive
15,Cc1sc(NC(=O)c2ccco2)c(CN2CCN(c3ccc(F)cc3)CC2)c1C,inactive
16,CCOC(=O)c1cc2sc(C)cc2n1CC(=O)NCc1ccc(F)cc1,inactive
17,CC(C(=O)Nc1cc([N+](=O)[O-])ccc1Cl)N1CCN(c2ccccc2O)CC1 (centres undefined),inactive
18,CC(C)NC(=O)/C(=N\O)c1ccccc1,inactive
19,CCOC(=O)C(/C=C(\C#N)C(=O)OCC)=C(/N)N1CCN(c2c(C)cccc2C)CC1,inactive
20,O=S(=O)(Nc1cc(Sc2ncn[nH]2)c(O)c2ccccc12)c1ccccc1,inactive
21,O=[N+]([O-])c1ccc(NCCCNS(=O)(=O)c2ccccc2)c(Cl)c1,inactive
22,Nc1c(-c2ccccc2)cnn1-c1cccc([N+](=O)[O-])c1,inactive
23,CCC(Sc1ncccc1C(=O)OC(C)C)C(=O)N1CCOCC1 (centres undefined),inactive

row,Compound,outcome
1,Cc1ccc(C)n1-c1cc(S(=O)(=O)N2CCOCC2)ccc1N1CCCC1,inactive
2,Cc1cc(Nc2ccccc2F)n2ncnc2n1,inactive
3,N#Cc1ccc(CSc2nnc(-c3ccncc3)n2CCc2ccccc2)cc1,inactive
4,O=C(NN=C1CCN(Cc2ccccc2)CC1)c1cc2ccccc2cc1O,inactive
5,C/C(=N\NC(=O)c1ccccc1)c1ccc2c(c1)OCO2,inactive
6,CN(C(=S)Nc1ccc(Oc2ccccc2)cc1)c1ccc(O)cc1,inactive
7,CC(C)Cn1c(-c2ccccc2)nc2ccccc2c1=O,inactive
8,COC(=O)c1c(C(=O)OC)c(-c2cccc(C)c2)n2c1CS(=O)(=O)C2,inactive
9,NC(=NCCc1c[nH]c2ccccc12)NC(=O)c1ccc(F)cc1,inactive
10,CC1CCN(c2ccc(NC(=S)NC(=O)c3ccc(-c4cccc([N+](=O)[O-])c4)o3)cc2)CC1,inactive
11,CCOc1ccc(-c2noc(CCCC(N)=O)n2)cc1OC,inactive
12,O=C(CNC(=O)c1ccco1)OCC(=O)c1ccc2c(c1)CCCC2,inactive
13,C/C(=N\n1nnnc1Nc1ccccc1)c1ccc(N)cc1,inactive
14,COc1ccc(NC(=O)CSc2nc(C)cs2)cc1OC,inactive
15,Cc1cc(NC(=O)c2cnn3cccnc23)no1,inactive
16,c1ccc(CCNc2nc3ccccc3s2)cc1,inactive
17,COc1ccc(-c2ccc(-c3noc(-c4cccs4)n3)c(OC)n2)cc1,inactive
18,COc1ccc(NC(C)C(=O)Nc2ccc(C(C)(C)C)cc2)cc1Cl (centres undefined),inactive
19,CC1CCCCN1CCNS(=O)(=O)c1ccc2c(c1)oc(=O)n2C (centres undefined),inactive
20,Cc1ccccc1-n1nnnc1Sc1nnnn1-c1ccccc1,inactive
21,C=CCn1c(SCc2c(C(=O)OC)sc(N)c2C(=O)OC)nnc1-c1ccc(Cl)cc1,inactive
22,CSCCC(NC(=O)c1cccc(C)c1)C(=O)OCC(=O)NC(=O)c1cccn1C (centres undefined),inactive
23,COc1ccc(-c2cc(C(=O)O)[nH]n2)cc1OC,inactive

row,Compound,outcome
1,O=C(O)CCc1nn2c3ccccc3n(CC(=O)c3ccccc3)c2nc1=O,inactive
2,COc1ccccc1/C=C1\CCCC2=C1Nc1nnnn1C2c1ccccc1OC (centres undefined),inactive
3,CCN(CC(=O)N1CCN(Cc2ccccc2)CC1)S(=O)(=O)c1ccc(F)cc1,inactive
4,S=C(Nc1cccc(Cl)c1)Nc1cccc2cnccc12,inactive
5,S=C(NCc1cccnc1)Nc1ccc(Cl)cc1,inactive
6,CSC(=NS(=O)(=O)c1ccccc1)SC,inactive
7,CCN(CC)c1ccc(/C=C(\C#N)C(=O)NCc2ccco2)cc1,inactive
8,CCOC(=O)C1=C(C)NC(=O)NC1c1c(OCC(=O)N2CCCCC2)ccc2ccccc12 (centres undefined),inactive
9,O=C(NCCSCc1ccccc1)c1ccc(F)cc1,inactive
10,CCOc1ccc(-c2nnc(NC(=O)CCCOc3cccc(C)c3)o2)cc1,inactive
11,COc1ccc(Br)cc1C(=O)NCc1cccnc1,inactive
12,C=CCNc1sc(C(=O)c2ccc(C)cc2)c(N)c1C#N,inactive
13,Cc1ccc(C(=O)NCC(=O)OCC(=O)N2CCCc3ccccc32)cc1,inactive
14,CCC(OC(=O)C(NC(=O)c1ccccc1)c1ccccc1)C(=O)Nc1cc(C)on1 (centres undefined),inactive
15,COc1ccc(-c2nnc(SCC(=O)NCc3ccco3)o2)cc1,inactive
16,CCn1c(SCC(=O)N2CCCCC2)nc(O)cc1=O,inactive
17,CC(=O)N1C(=O)C2(C(C#N)=C(N)Oc3c2c(C)nn3-c2ccccc2)c2ccccc21 (centres undefined),inactive
18,Oc1ccc(N2CCN(Cc3ccc(OCCCN4CCCCC4)cc3)CC2)cc1,inactive
19,O=C(COC(=O)/C=C/c1ccco1)Nc1cccc([N+](=O)[O-])c1,inactive
20,CCc1c(C)c2cc(Cl)c(O)c(CN(C)C)c2oc1=O,inactive
21,Cc1[nH]c2ccccc2c1/C=N/Nc1ccc(F)cc1F,inactive
22,COc1ccc(-c2[nH]ncc2/C=C(\C#N)C(=O)NC2CC2)cc1,inactive
23,N#Cc1nc(Cc2cccc3ccccc23)oc1NCCCN1CCOCC1,inactive

row,Compound,outcome
1,CCCSc1ncc(Cl)c(C(=O)Nc2ccc(S(=O)(=O)N3CC(C)OC(C)C3)cc2)n1 (centres undefined),inactive
2,CCn1nc(C(=O)NCc2ccco2)c(Cl)c1Cl,inactive
3,CCN(CC)Cc1c[nH]c2c(C(=O)OC)cccc12,inactive
4,Cc1ccccc1Cn1nc(C)c(NC(=O)c2noc3c2CCc2ccccc2-3)c1C,inactive
5,c1nc(N2CCC3(CC2)OCCO3)c2c3c(sc2n1)CCCC3,inactive
6,COc1ccccc1Nc1nc(NCc2ccco2)c2ccccc2n1,inactive
7,COCCSc1ccccc1C(=O)NCC1CCCO1 (centres undefined),inactive
8,CCCOc1ccc(C2NC(=S)NC(c3ccccc3)=C2C(=O)Nc2ccc(C)cc2)cc1OC (centres undefined),inactive
9,N#Cc1nc(-c2cccs2)oc1NCCCN1CCOCC1,inactive
10,COc1ccc(C)cc1NC(=O)C(Sc1nnc(-c2ccncc2)n1-c1ccc(Cl)cc1)c1ccccc1 (centres undefined),inactive
11,COc1ccc(OC)c(/C=N/NC(=O)Cc2nc3ccccc3[nH]2)c1,inactive
12,Cc1ccc(/C=N/NC(=O)Cn2cnc3ccccc32)o1,inactive
13,C=CCn1c(SCCOc2ccc(OC)cc2)nnc1C(C)NC(=O)c1ccc(OC)cc1 (centres undefined),inactive
14,O=C(CSCc1nc2ccccc2[nH]1)Nc1ccc2ccccc2c1,inactive
15,CC(Cl)C(=O)NNc1cccc(Cl)n1 (centres undefined),inactive
16,O=S(=O)(c1ccc2c(c1)OCCO2)N1CCN(c2cccc(Cl)c2)CC1,inactive
17,O=C(CSc1ncn[nH]1)Nc1cccc2ccccc12,inactive
18,COc1ccc(Oc2ccccc2/C=N/O)cc1,inactive
19,CCCNC(=O)CN(C1CCCCC1)S(C)(=O)=O,inactive
20,Cc1nnc(SC(C)C(=O)Nc2ccc(S(=O)(=O)N3CCCCCC3)cc2)s1 (centres undefined),inactive
21,O=S(=O)(/N=C(/Nc1cccc2ccccc12)c1ccccc1)c1cccs1,inactive
22,COc1ccc(-c2ccccc2)cc1NCc1ccccc1C,inactive
